L3MBTL1 block: inhibitors of human L3MBTL1 | Q9Y468 | AlphaScreen L3MBTL1–H3K9me1 peptide binding | Potency, µM (series often up to 57.1 µM), most hits filed as inhibitors | 230,000 compounds, 0.66% hits; note: nearly all actives have a fitted effect of over 60% in size
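AlphaScreen assay: L3MBTL1 (50 nM final) was preincubated 30 min at room temperature with biotinylated H3(1-15)K9me1 peptide (75 nM final), then 30 min with library compounds; streptavidin donor and nickel chelate acceptor beads (10 ug/mL final) added, 30 min dark.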
BAZ2B inh: BAZ2B (human) inhibition; AlphaScreen BAZ2B-H3K14Ac peptide displacement; Q9UIF8; 360,000 compounds, 4.4% hits; Potency, µM (titrated, usually from 114 µM), most hits filed as inhibitors; note: nearly all actives have a fitted effect of over 60% in size
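AlphaScreen displacement: compounds (up to 110uM) incubated 30 min at room temperature with a preformed 50 nM BAZ2B/50 nM biotinylated H3K14Ac peptide complex in PBS pH 7.4 with Tween-20. Donor and acceptor beads at 10 ug/mL final added, 20 min light-protected before reading.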
G9a block: inhibitors of human histone lysine methyltransferase G9a | Potency, µM (titrated, usually from 102 µM), usual class: inhibitors | 350,000 compounds, 8.8% hits | Q96KQ7 | G9a H3K9 monomethylation, AlphaScreen, 2 h; note: nearly all actives have a fitted effect of over 75% in size
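Enzyme 20 nM + cpd, 15 min RT; add b-H3K9 pep 500 nM / SAM 20 uM; 2 h RT; anti-H3K9me1 Ab 0.5 ug/mL + SA donor / anti-rabbit acceptor beads 20 ug/mL each, 10 min; AlphaScreen read.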
Sfp PPTase inh: inhibitors of Bacillus subtilis Sfp phosphopantetheinyl transferase; Q9F4F7; Biochemical Sfp PPTase activity, qHTS; Potency, µM, most hits filed as inhibitors; 310,000 compounds, 3.5% hits;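 note: the enzyme is Sfp with the accession as filed and its product quenches rhodamine fluorescence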
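Sfp 15 nM + cpd, 15 min RT; start w/ rhodamine-CoA 5 uM, BHQ-2-YbbR 12.5 uM (final); 50 mM Hepes pH 7.6, 10 mM MgCl2, 0.01% NP-40, 0.01% BSA; read 525/598 nm at 0 and 30 min.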
HP1b chromo inh: HP1-beta chromodomain-methylated histone interaction inhibition; P83916; AlphaScreen HP1-beta / biotin-H3K9me3 peptide binding; Potency, µM (titrated, usually from 114 µM), most hits filed as inhibitors; 390,000 compounds, 0.56% hits; AID 540317; note: nearly all actives have a fitted effect of over 70% in size
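Compound inhibition of the preformed complex between 50 nM HP1-beta and 50 nM biotinylated H3K9me3 peptide was read by AlphaScreen. Buffer was PBS pH 7.4 with 0.01% Tween-20. Incubations ran 30 min at room temperature, with 10 ug/mL donor/acceptor beads.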
JMJD2A Tudor inh: blocks the human JMJD2A Tudor domain | Potency, µM (doses to about 114 µM), actives largely listed as inhibitors | AID 504339 | AlphaScreen JMJD2A-Tudor / H3K4me3 peptide binding | 390,000 compounds, 4.4% hits; note: nearly all actives have a fitted effect of over 50% in size
Hits are given with their value; [ ] = another dose, or the depositor's remark. Sampled rows, rich in hits. Any-hit rate of the full collection: about 12%. Calls come from the whole dose curve; as a rule, active = well fitted curve in the direction sought with a large enough effect; inconclusive = small, poorly fitted or top-dose-only effect, or another doubt; inactive = no such curve, though single readings can be large; an effect the other way counts as inactive or inconclusive.

Results for Cc1c(-n2c(O)c(C3=c4ccccc4=NC3=O)sc2=S)c(=O)n(-c2ccccc2)n1C ?
L3MBTL1 block: inactive; BAZ2B inh: inactive; G9a block: 44.7µM; Sfp PPTase inh: inconclusive; HP1b chromo inh: inactive; JMJD2A Tudor inh: inactive

How did O=c1cc(CSc2ccc(Cl)cc2)nc(-c2ccccc2)[nH]1 do in these assays?
L3MBTL1 block: inactive; BAZ2B inh: inactive; G9a block: inactive; Sfp PPTase inh: inactive; HP1b chromo inh: inactive; JMJD2A Tudor inh: inactive

Results for COc1ccc(-n2c(SCC(=O)N3CCN(c4ccccc4)CC3)nc3c(c2=O)SCC3)cc1 ?
BAZ2B inh: inactive; G9a block: 45µM; Sfp PPTase inh: inactive; HP1b chromo inh: inactive; JMJD2A Tudor inh: inactive

What do the screens show for `COc1ccc(Oc2nc(C)cc(C)c2C#N)cc1`?
L3MBTL1 block: inactive; BAZ2B inh: inactive; G9a block: inactive; Sfp PPTase inh: inactive; HP1b chromo inh: inactive; JMJD2A Tudor inh: inactive

Results for O=S(=O)(c1ccc(NC(=S)N2CCN(c3ccc(O)cc3)CC2)cc1)N1CCOCC1 ?
G9a block: 20µM; Sfp PPTase inh: inactive; HP1b chromo inh: inactive; JMJD2A Tudor inh: inconclusive

What do the screens show for `Nc1ccc2oc(-c3ccccc3Cl)cc(=O)c2c1O`?
L3MBTL1 block: inactive; BAZ2B inh: inconclusive; G9a block: 70.8µM; Sfp PPTase inh: inactive; HP1b chromo inh: inactive; JMJD2A Tudor inh: inconclusive

How did CCOC(=O)c1c(NC(=O)c2c(C)noc2C)sc2c1CCCCC2 do in these assays?
L3MBTL1 block: inactive; BAZ2B inh: inactive; G9a block: inactive[0.501 µM]; Sfp PPTase inh: 56µM; HP1b chromo inh: inactive; JMJD2A Tudor inh: inactive

How did Cc1cccc(OCC(=O)Nc2ccccc2C(=O)OCc2cc(=O)n3nc(C)sc3n2)c1 do in these assays?
BAZ2B inh: inactive; G9a block: inactive; HP1b chromo inh: inactive; JMJD2A Tudor inh: inactive

How did Cc1cc(C)c2c(CC(=O)N(Cc3ccc(Cl)cc3)Cc3ccco3)coc2c1 do in these assays?
BAZ2B inh: inactive; G9a block: inactive; HP1b chromo inh: inactive; JMJD2A Tudor inh: inactive

Results for C=CCOc1ccc(C(c2c(O)nc(SC)[nH]c2=O)c2c(O)nc(SC)[nH]c2=O)cc1 ?
HP1b chromo inh: inactive; JMJD2A Tudor inh: inactive

Results for Cc1c(C)c2cccnc2c2ncccc12 ?
L3MBTL1 block: 0.79µM; BAZ2B inh: 5.6µM; HP1b chromo inh: inactive; JMJD2A Tudor inh: 10µM

Results for Cn1cccc1Cc1nnc(SCC(=O)Nc2cccc(F)c2)n1CCc1ccccc1 ?
L3MBTL1 block: inactive; BAZ2B inh: 50µM; G9a block: 45µM; Sfp PPTase inh: inactive; HP1b chromo inh: inactive; JMJD2A Tudor inh: inactive

Results for Fc1cccc(CSc2nc(NCCc3ccccc3)c3ccccc3n2)c1 ?
BAZ2B inh: inactive; G9a block: inactive; HP1b chromo inh: inactive; JMJD2A Tudor inh: inactive

Results for COC(=O)c1ccccc1NC(=O)Cc1nc(-c2ccc(OC)cc2)no1 ?
BAZ2B inh: inactive; G9a block: inactive; HP1b chromo inh: inactive; JMJD2A Tudor inh: inactive

What do the screens show for `COc1ccccc1S(=O)Cc1ccc(C(=O)NCc2ccccc2Cl)o1` (configuration not stated)?
BAZ2B inh: inactive; G9a block: 3.5µM; Sfp PPTase inh: inconclusive; HP1b chromo inh: inactive; JMJD2A Tudor inh: 35µM

Results for CCOC(=O)c1c(NC(=O)c2cc(-c3cccc(O)c3)on2)sc(C(C)=O)c1C ?
L3MBTL1 block: inactive; BAZ2B inh: inconclusive; G9a block: inconclusive; Sfp PPTase inh: inactive; HP1b chromo inh: inactive; JMJD2A Tudor inh: inactive

What do the screens show for `Cc1nc(SCC(N)=O)c(C#N)c(C)c1C`?
BAZ2B inh: inactive; G9a block: inactive; Sfp PPTase inh: inactive; HP1b chromo inh: inactive; JMJD2A Tudor inh: inactive

What do the screens show for `CCNC(=S)N1CCc2cc(OC)c(OC)cc2C1COc1ccc(OC)cc1` (configuration not stated)?
BAZ2B inh: inconclusive; G9a block: 50µM; Sfp PPTase inh: inactive; HP1b chromo inh: inactive; JMJD2A Tudor inh: inconclusive

What do the screens show for `CCOC(=O)N1CCC(NC(=O)c2ccc3c(c2)N(Cc2ccc(Cl)cc2)C(=O)c2ccccc2S3(=O)=O)CC1`?
BAZ2B inh: inactive; G9a block: inactive; HP1b chromo inh: inactive; JMJD2A Tudor inh: inactive

What do the screens show for `CC(C)(C)c1ccc(-c2nnc(SCC(=O)O)n2N)cc1`?
L3MBTL1 block: inactive; BAZ2B inh: inactive; G9a block: 45µM; Sfp PPTase inh: inactive; HP1b chromo inh: inactive; JMJD2A Tudor inh: inactive

How did COc1ccc(C(=C2C(=O)Nc3ccccc32)c2ccc(OC)cc2)cc1 do in these assays?
Sfp PPTase inh: inactive

How did O=C(O)/C=C/c1cn(-c2ccccc2)nc1-c1cc2ccccc2oc1=O do in these assays?
L3MBTL1 block: inactive; BAZ2B inh: inactive; Sfp PPTase inh: inactive; HP1b chromo inh: inactive; JMJD2A Tudor inh: inactive

How did COc1ccc(C/C(C)=N/NC(=O)c2ccc(Cl)cc2)cc1 do in these assays?
L3MBTL1 block: inactive; G9a block: inactive; Sfp PPTase inh: inactive; HP1b chromo inh: inactive; JMJD2A Tudor inh: inactive

What do the screens show for `Cn1c(=O)c2c(nc(CN3CCN(C(=O)c4ccco4)CC3)n2Cc2ccccc2)n(C)c1=O`?
L3MBTL1 block: inactive; BAZ2B inh: inactive; G9a block: inconclusive; Sfp PPTase inh: inactive; HP1b chromo inh: inactive; JMJD2A Tudor inh: inactive

Results for CCc1cccc(NC(=O)CCS(=O)(=O)c2ccc3nc(C)sc3c2)c1 ?
BAZ2B inh: inactive; G9a block: 11µM; HP1b chromo inh: inactive; JMJD2A Tudor inh: inactive

What do the screens show for `Cc1cccc(OCCCCNCc2ccccc2)c1`?
BAZ2B inh: 50µM; G9a block: 13µM; Sfp PPTase inh: inactive; HP1b chromo inh: inconclusive; JMJD2A Tudor inh: inactive[11.4 µM]

What do the screens show for `Brc1ccc(-c2nnc(-c3ccccc3Br)o2)cc1`?
L3MBTL1 block: inactive; BAZ2B inh: inactive; G9a block: inactive; Sfp PPTase inh: 50µM; HP1b chromo inh: inactive; JMJD2A Tudor inh: inactive

What do the screens show for `Cc1ccccc1-n1c(N)cc(=O)[nH]c1=S`?
BAZ2B inh: inactive; G9a block: inactive; Sfp PPTase inh: inactive; HP1b chromo inh: inactive; JMJD2A Tudor inh: inactive

Source: PubChem BioAssay
